# Results filed as inconclusive are left out. Entries that show only a call come without a potency. Unmarked numbers belong to inactive results. Calls of active or inactive are those of the source. Calls follow the shape of the dose curve; as a rule, active = well fitted curve in the direction sought with a large enough effect; inconclusive = small, poorly fitted or top-dose-only effect, or another doubt; inactive = no such curve, though single readings can be large; an effect the other way counts as inactive or inconclusive.
# Experiments:
# [1] = biological target: Cellular tumor antigen p53 (Homo sapiens) (UniProt P04637); test: Primary qHTS for small molecule compounds that upregulate eGFP-tagged delta133p53alpha (in N-terminal) cells. (AID 2060322); details: NCI-H358 eGFP-delta133p53alpha fluorescence, 24 h; activation: hits give high values; also: nearly all actives have a fitted effect of over 75% in size; also: potency is read from the fitted curve at half-maximal effect; as to activation: series mostly up to about 56 µM
# Procedure, shortened: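 NCI-H358 cells pre-induced 24 h with 10 ng/ml doxycycline to express N-terminal eGFP-delta133p53alpha, then dosed 24 h at 37C without doxycycline; fixed, Hoechst-stained, GFP intensity by laser scanning cytometry, normalized to DMSO (0%) and 57.5 uM 5-azacytidine (100%).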
# [2] = biological target: Aldehyde dehydrogenase, mitochondrial (Homo sapiens) (UniProt P05091); test: qHTS for Inhibitors of the Aldehyde Dehydrogenase Family (ALDH2) Primary screen (AID 2061308); also: nearly all actives have a fitted effect of over 55% in size
# [3] = biological target: Retinaldehyde dehydrogenase 3 (Homo sapiens) (UniProt P47895); test: qHTS for Inhibitors of the Aldehyde Dehydrogenase Family (ALDH1A3) Primary screen (AID 2061315)
# Cellular tumor antigen p53 (Homo sapiens), sequence (P04637 whole entry, looked up): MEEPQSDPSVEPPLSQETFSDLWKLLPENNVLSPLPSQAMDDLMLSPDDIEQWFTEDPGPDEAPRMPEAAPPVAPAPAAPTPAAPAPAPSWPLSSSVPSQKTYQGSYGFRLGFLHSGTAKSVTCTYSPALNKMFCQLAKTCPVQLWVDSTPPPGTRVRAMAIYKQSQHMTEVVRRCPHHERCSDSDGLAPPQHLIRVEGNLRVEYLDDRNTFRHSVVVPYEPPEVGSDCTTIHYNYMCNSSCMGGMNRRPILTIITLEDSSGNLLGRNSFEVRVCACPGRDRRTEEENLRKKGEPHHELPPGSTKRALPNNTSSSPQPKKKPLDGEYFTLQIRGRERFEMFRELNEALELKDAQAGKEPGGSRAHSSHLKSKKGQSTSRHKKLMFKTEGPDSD
Compound,activation [1],Potency [2],Potency [3],"activity change, negative = inhibition [2]","activity change, negative = inhibition [3]",Potency [1]
C[C@@H]1CN(Cc2ccccc2)C[C@H]1c1nc2c(cnn2C2CCOCC2)c(=O)[nH]1,18.8%,inactive,inactive,,,
COC(=O)C[C@@H]1C(C(=O)O)=CO[C@@H](O[C@@H]2O[C@H](CO)[C@@H](O)[C@H](O)[C@H]2O)/C1=C\COC(=O)/C=C/c1ccc(O)c(OC)c1,6.87%,inactive,inactive,,,
CC1OC(O[C@H]2CC[C@@]3(C)C(CC[C@]4(C)C3CC=C3C5CC(C)(C)CC[C@]5(C(=O)OC5OC(CO)C(OC6OCC(OC7OCC(O)C(O)C7O)C(O)C6O)C(O)C5O)CC[C@]34C)C2(C)C)C(O)C(O)C1OC1OC(CO)C(O)C(OC2OC(CO)C(O)C(O)C2O)C1O (some centres undefined),9.16%,,,8.06% [at 11.2 µM],8.31% [at 11.2 µM],
O=C(CCO[C@@H]1O[C@H](CO)[C@@H](O)[C@H](O)[C@H]1O)c1ccc(O)cc1,-6.87%,inactive,inactive,,,
CC(=O)O[C@@]1(C)C[C@@H](O)[C@]2(O)C=CO[C@@H](O[C@@H]3O[C@H](CO)[C@@H](O)[C@H](O)[C@H]3O)[C@@H]21,-14.5%,inactive,inactive,,,
CC1OC(OCC2OC(OC3CCC4(C)C(CCC5(C)C4CC=C4C6CC(C)(C)CCC6(C(=O)OC6OC(CO)C(O)C(O)C6O)CCC45C)C3(C)CO)C(O)C(O)C2O)C(O)C(O)C1O (centres undefined),-9.92%,inactive,inactive,,,
CC(O)/C=C/C1OC(=O)CC1Nc1ccc(C(=O)O)cc1 (centres undefined),-6.11%,inactive,inactive,,,
CC1=C2CC(=O)C(C)CC/C=C(\C)CC2OC1=O (centres undefined),8.93%,inactive,inactive,,,
CCC[C@@H](NC(=O)N1C(=O)C(CC)(CC)[C@@H]1Oc1ccc(C(=O)N2CCN(C)CC2)cc1)c1ccc2c(c1)OCO2,-10.5%,inactive,inactive,,,
COc1ccc(CNCc2cccc3ccccc23)cc1,-2.33%,inactive,inactive,,,
CCCCCCc1cccc(NC(=O)[C@H](N)CCP(=O)(O)O)c1,1%,inactive,inactive,,,
O=C(/C=C/c1ccc(O)cc1)OCC1=C[C@@H](O)[C@@H]2C=CO[C@@H](O[C@@H]3O[C@H](CO)[C@@H](O)[C@H](O)[C@H]3O)[C@H]12,-9.16%,inactive,inactive,,,
CC(=O)OC[C@]12[C@H](OC(C)=O)C(=O)[C@@H]3[C@@H](OC(C)=O)[C@@]14O[C@@]3(C)COC(=O)c1cccnc1[C@@H](C)[C@H](C)C(=O)O[C@@H]([C@H](OC(C)=O)[C@@H]2OC(C)=O)[C@]4(C)O,-13.7%,inactive,inactive,,,
C/C(=C\CCC(C)C1=CCC2(C)OC3=C(CC12)C(=O)C(O)CC3)CO (centres undefined),25.2%,inactive,inactive,,,
O=C(Nc1cccc([N+](=O)[O-])c1)c1cccc(S(=O)(=O)N2CCCCCC2)c1,1.67%,inactive,inactive,,,
CC(C)CCC1(O)C(=O)C(C)(C)C(O[C@@H]2O[C@H](CO)[C@@H](O)[C@H](O)[C@H]2O)C(C)(C)C1O (some centres undefined),12.5%,inactive,inactive,,,
CC(=O)O[C@@H]1C[C@@H](C)[C@](O)(CCC2=CC(=O)OC2)[C@@]2(C)CCCC(C)(C)C12 (some centres undefined),-29.8%,inactive,inactive,,,
CCC(C)CC(=O)OC1C(=O)C(CO)=CC(O)C1C(C)C (centres undefined),,inactive,inactive,,,23.9 µM (active)
CC(=O)OC1C(O)C2C(C)C3=CC(=O)OC3(O)CC2C2(C)CCCC(C)(CO)C12 (centres undefined),9.16%,inactive,inactive,,,
CC1(CO)CCCC2(C)C1C(OC(=O)c1ccccc1)CC1C(=O)OCC12O (centres undefined),-20.6%,inactive,inactive,,,
CC(=O)/C=C/C1C(C)CC(O[C@@H]2O[C@H](CO)[C@@H](O)[C@H](O)[C@H]2O)CC1(C)C (some centres undefined),-0.893%,inactive,inactive,,,
COC(=O)C1=CO[C@@H](O[C@@H]2O[C@H](CO)[C@@H](O)[C@H](O)[C@H]2O)[C@H]2[C@@H]1C=C[C@]21C=C([C@H](C)OC(=O)/C=C/c2ccc(O)cc2)C(=O)O1,,inactive,inactive,,,2.51 µM (active)
CC(C)=CCC[C@](C)(O[C@@H]1O[C@H](CO)[C@@H](O)[C@H](O)[C@H]1O)[C@H]1CC[C@]2(C)[C@@H]1[C@H](O)CC1[C@@]3(C)CC[C@H](O)C(C)(C)C3[C@@H](O[C@@H]3O[C@H](CO)[C@@H](O)[C@H](O)[C@H]3O[C@@H]3OC[C@@H](O)[C@H](O)[C@H]3O)C[C@]12C (some centres undefined),-15.3%,inactive,inactive,,,
